Experiment [1] addresses Glutathione peroxidase 1 (Homo sapiens) (UniProt P07203). As to the kind of experiment: Primary qHTS Assay for Inhibitors of Recombinant Selenoprotein Glutathione Peroxidase 1 (GPX1) (AID 1845191). Further: nearly all actives have a fitted effect of over 65% in size. On activity, negative = inhibition: on the % scale 0 is the no-effect control and ±100 the full control effect. The method, boiled down:
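Recombinant GPX1 (10 nM final) was preincubated with compound for 30 min at room temperature, then reacted with 1 mM GSH, 0.5 mM CHP, 0.5 mM NADPH and 100 nM glutathione reductase; NADPH fluorescence (340/450 nm) was read at 0 and 15 min.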
For orientation: In qHTS, concentration-response curves come from the screen itself.

The target of experiment [2] is Phospholipid hydroperoxide glutathione peroxidase GPX4 (Homo sapiens) (UniProt P36969). As to the kind of experiment: Primary qHTS Assay for Inhibitors of Recombinant Selenoprotein Glutathione Peroxidase 4 (GPX4) (AID 1845192). Further: nearly all actives have a fitted effect of over 65% in size. Further: potency means the concentration at half of the fitted maximal effect. In a few lines: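 GR-coupled readout: 100 nM GR, 1 mM GSH, 0.5 mM NADPH; NADPH fluorescence (ex 340/em 450 nm) read at t=0 and after 15 min RT. GPX4 200 nM, preincubated 30 min with compound; substrate 0.5 mM CHP.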

Experiment [3] can be described thus: qHTS profiling for inhibitors of Plasmodium falciparum proliferation (AID 504749). Further: nearly all actives have a fitted effect of over 60% in size. Further: potency means the concentration at half of the fitted maximal effect.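 On activity, negative = inhibition: 0% = DMSO vehicle and full inhibition = artemisinin control.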 The settings on record: P. falciparum in erythrocytes, SYBR Green DNA, 72 h. The method, boiled down:
(§1)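 Parasite proliferation within erythrocytes, 72 h exposure. Endpoint: SYBR Green I fluorescence after overnight lysis at room temperature. Controls: 0.29 uM artemisinin, DMSO.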

A further experiment relates to 3D7. Described as above. Conditions: P. falciparum in erythrocytes, SYBR Green DNA, 72 h; series mostly up to 28.7 µM. The method, boiled down:
as §1

The mark [4] stands for this setting: at 28.7 µM (top of the series), parasite line B.
The mark [5] stands for this setting: at 28.7 µM (top of the series), parasite line A.
Setting [6] is: at 12.8 µM (top of the series), parasite line A.
[7] abbreviates: at 12.8 µM (top of the series), parasite line B.

Inconclusive results are not listed. Unmarked numbers belong to inactive results. The source made the active and inactive calls. The call rests on the fitted dose curve; in most records, active means well fitted inhibition curve with a large enough effect; inconclusive means small, poorly fitted or top-dose-only effect; inactive means flat fitted curve, though single readings scatter.

Glutathione peroxidase 1 (Homo sapiens), sequence (P07203 whole entry, looked up): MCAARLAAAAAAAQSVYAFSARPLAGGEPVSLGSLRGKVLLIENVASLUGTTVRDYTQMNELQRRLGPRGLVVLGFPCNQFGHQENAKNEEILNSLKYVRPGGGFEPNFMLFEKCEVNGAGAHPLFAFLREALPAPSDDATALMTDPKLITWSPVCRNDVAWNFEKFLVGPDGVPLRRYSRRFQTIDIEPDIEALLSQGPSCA
Phospholipid hydroperoxide glutathione peroxidase GPX4 (Homo sapiens), sequence (P36969 whole entry, looked up): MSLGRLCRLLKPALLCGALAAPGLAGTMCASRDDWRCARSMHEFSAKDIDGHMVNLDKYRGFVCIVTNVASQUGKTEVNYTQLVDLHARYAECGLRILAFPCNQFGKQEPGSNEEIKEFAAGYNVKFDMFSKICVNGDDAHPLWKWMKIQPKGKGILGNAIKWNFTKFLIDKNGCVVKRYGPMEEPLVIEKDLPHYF

Regarding `CC(=O)Nc1c(I)c(C(=O)O)c(I)c(N(C)C(C)=O)c1I`, the Potency entry (in experiment [1]; in experiment [2]; in the experiment with 3D7) was “inactive” each time. Besides, the activity, negative = inhibition in experiment [3] (setting [4]) was -11.8%.
Consider `CCCCC(CC)CCC(CC(C)C)OS(=O)(=O)O` (centres undefined), for which the Potency entry (in experiment [1]; in the experiment with 3D7) was “inactive” in each case. Moreover, the Potency in experiment [2] is 10 µM (active). For the same molecule, the figures for the activity, negative = inhibition in experiment [3] (setting [5]) and in experiment [3] (setting [4]) were -0.0494% and 5.85%, respectively.
Turning to `O=C(OCc1ccccc1)c1cccnc1`, the Potency result (in experiment [1]; in experiment [2]; in the experiment with 3D7) was “inactive” each time. Besides, the activity, negative = inhibition in experiment [3] (setting [5]) was -26.7%.
On to `CCCc1ccc(C(=O)O)cc1`, for which the Potency entry (in experiment [1]; in experiment [2]; in the experiment with 3D7) was “inactive” each time. Besides, the activity, negative = inhibition in experiment [3] (setting [5]) is -2.85%; in experiment [3] (setting [4]), -4.82%.
Turning to `CCSc1ccc2c(c1)N(CCCN1CCN(C)CC1)c1ccccc1S2`, the Potency entry (in experiment [1]; in experiment [2]; in the experiment with 3D7) was “inactive” in each case. Further, the activity, negative = inhibition in experiment [3] (setting [6]) was 14.2%; in experiment [3] (setting [7]) it was 7.58%.
For `O=C(Nc1ccc(O)cc1)c1ccccc1O`, the Potency result (in experiment [1]; in experiment [2]; in the experiment on 3D7) was “inactive” each time. Moreover, in experiment [3] (setting [5]), the activity, negative = inhibition is 12.3%.
Turning to `CN1C(=O)OC(C)(C)C1=O`, the Potency entry (in experiment [1]; in experiment [2]; with 3D7) was “inactive” in each case. Besides, the values for the activity, negative = inhibition in experiment [3] (setting [6]) and in experiment [3] (setting [7]) were -13.9% and 4.58%, respectively.
As for `O=C(O)CCC(=O)c1ccc(-c2ccccc2)cc1`, the Potency entry (in experiment [1]; in experiment [2]; in the experiment with 3D7) was “inactive” each time. The values for the activity, negative = inhibition in experiment [3] (setting [6]) and in experiment [3] (setting [7]) were -3.71% and 12.2%, respectively.
On to `C(=C\c1ccncc1)/c1ccccc1`, for which the Potency entry (in experiment [1]; in experiment [2]; in the experiment on 3D7) was “inactive” in each case. The activity, negative = inhibition in experiment [3] (setting [5]) is -2.95%; in experiment [3] (setting [4]), -9.52%.
In the case of `OC[C@H]1O[C@@](CO)(O[C@H]2O[C@H](CO)[C@@H](O)[C@H](O)[C@H]2O)[C@@H](O)[C@@H]1O`, the Potency entry (in experiment [1]; in experiment [2]; with 3D7) was “inactive” in each case. The activity, negative = inhibition in experiment [3] (setting [5]) was 11.2%; in experiment [3] (setting [4]), -0.203%.
As for `CS(=O)(=O)OCC(O)C(O)COS(C)(=O)=O` (centres undefined), the Potency result (in experiment [1]; in experiment [2]; in the experiment with 3D7) was “inactive” each time. The activity, negative = inhibition in experiment [3] (setting [5]) is -4.77%; in experiment [3] (setting [4]), -5.43%.
As for `CCC(O)c1ccccc1` (centres undefined), the Potency result (in experiment [1]; in experiment [2]; in the experiment with 3D7) was “inactive” each time. Moreover, the activity, negative = inhibition was 5.27% in experiment [3] (setting [5]) and 8.76% in experiment [3] (setting [4]).
For `CO/N=C(\C(=O)N[C@@H]1C(=O)N2C(C(=O)[O-])=C(C[n+]3cccc4c3CCC4)CS[C@H]12)c1csc(N)n1`, the activity, negative = inhibition in experiment [3] (setting [5]) was 12.2%; in experiment [3] (setting [4]), 2.56%. Further, the Potency entry in the experiment with 3D7 is “inactive”.
On to `O.O.O.O.O.O.O.O=S(=O)([O-])[O-].[Co+2]`, for which the Potency in experiment [3] (parasite line A) is 11.2 µM (active); in experiment [3] (parasite line B) it was 8.91 µM (active).
Take `NCCO/C=C/[C@H](N)C(=O)O`: the activity, negative = inhibition in experiment [3] (setting [5]) was 6.56%; in experiment [3] (setting [4]), 15.6%. Besides, the Potency entry with 3D7 was “inactive”.
In the case of `COC(=O)[C@@H](N)CS`, in experiment [2], the Potency was 10 µM (active). The activity, negative = inhibition in experiment [3] (setting [5]) is -8.41%; in experiment [3] (setting [4]), 10.4%.
Regarding `O=c1n(CC2CO2)c(=O)n(CC2CO2)c(=O)n1CC1CO1` (centres undefined), the activity, negative = inhibition in experiment [3] (setting [4]) was -29.5%.
As for `CC[C@H]1OC(=O)C[C@@H](O)[C@H](C)[C@@H](O[C@@H]2O[C@H](C)[C@@H](O[C@H]3C[C@@](C)(O)[C@@H](O)[C@H](C)O3)[C@H](N(C)C)[C@H]2O)[C@@H](CC=O)C[C@@H](C)C(=O)/C=C/C(C)=C/[C@@H]1CO[C@@H]1O[C@H](C)[C@@H](O)[C@@H](OC)[C@H]1OC`, the Potency result in experiment [2] is “inactive”.
In the case of `S=C1SCN(Cc2ccccc2)CN1Cc1ccccc1`, the Potency in experiment [2] was 15.8 µM (active). Further, the activity, negative = inhibition in experiment [3] (setting [5]) was -6.7%. Besides, the Potency result with 3D7 was “inactive”.
Consider `O=C(O)CCC/C=C\C[C@@H]1[C@@H](/C=C/[C@@H](O)COc2cccc(Cl)c2)[C@H](O)C[C@@H]1O`, for which the Potency result (in experiment [1]; in the experiment with 3D7) was “inactive” in each case. In addition, the activity, negative = inhibition is 11.9% in experiment [3] (setting [5]) and -6.6% in experiment [3] (setting [4]).
For the molecule `CCc1ccc(S(=O)(=O)O)cc1`, the activity, negative = inhibition in experiment [3] (setting [5]) is -3.46%; in experiment [3] (setting [4]), 4.58%. The Potency entry with 3D7 is “inactive”.
In the case of `CC(CN1c2ccccc2Sc2cccnc21)N(C)C` (centres undefined), the Potency result in experiment [2] was “inactive”.
As for `COc1ccc(/C=N/NC(=O)c2ccncc2)c(C(=O)O)c1OC`, the activity, negative = inhibition is 15.9% in experiment [3] (setting [5]) and -6.37% in experiment [3] (setting [4]). In addition, the Potency result in the experiment on 3D7 was “inactive”.
Regarding `O=C1CCC(c2ccccc2)(C2CCN(Cc3ccccc3)CC2)C(=O)N1` (centres undefined), the figures for the activity, negative = inhibition in experiment [3] (setting [5]) and in experiment [3] (setting [4]) were 7.2% and 9.21%, respectively. For the same molecule, the Potency entry in the experiment on 3D7 is “inactive”.
`O=C(O)c1cc(N=Nc2ccc(O)c(C(=O)O)c2)ccc1O`: the Potency result (in experiment [1]; with 3D7) was “inactive” each time. In addition, the activity, negative = inhibition in experiment [3] (setting [5]) was 9.5%; in experiment [3] (setting [4]), 11.5%.
As for `CCOc1cc(-c2nccc3cc(OC)c(OC)cc23)cc(OCC)c1OCC`, the figures for the Potency in experiment [3] (parasite line A) and in experiment [3] (parasite line B) were 8.91 µM (active) and 11.2 µM (active), respectively.
Turning to `O=C(c1cc2ccccc2o1)N1CCN(Cc2ccccc2)CC1`, in experiment [3] (parasite line A), the Potency is 7.94 µM (active).
Regarding `O=C(OC[C@H]1O[C@@H](OC(=O)c2cc(O)c(O)c(OC(=O)c3cc(O)c(O)c(O)c3)c2)[C@H](OC(=O)c2cc(O)c(O)c(OC(=O)c3cc(O)c(O)c(O)c3)c2)[C@@H](OC(=O)c2cc(O)c(O)c(OC(=O)c3cc(O)c(O)c(O)c3)c2)[C@@H]1OC(=O)c1cc(O)c(O)c(OC(=O)c2cc(O)c(O)c(O)c2)c1)c1cc(O)c(O)c(OC(=O)c2cc(O)c(O)c(O)c2)c1`, in experiment [2], the Potency was 4.47 µM (active).
In the case of `CN(C)C=Nc1c(I)cc(I)c(CCC(=O)O)c1I`, the Potency entry (in experiment [1]; in the experiment on 3D7) was “inactive” each time. Moreover, the activity, negative = inhibition in experiment [3] (setting [5]) was 0.723%; in experiment [3] (setting [4]), 1.95%.

Values taken from PubChem BioAssay (NCATS).
